Drawing on PubChem BioAssay (Tox21), this text covers outcome for 19 compounds.

Inconclusive results are not listed. The source made the active and inactive calls. The call rests on the fitted dose curve; in most records, active means well fitted activation curve with a large enough effect in the repeat runs; inconclusive means weak or mixed curves; inactive means no such curve, though single readings can be large or run the other way.

The experiment in a line: qHTS assay to identify small molecule agonists of the estrogen related receptor signaling pathway with the pleiotropic PPARgamma coactivator (PGC) (AID 1224823). The settings on record: ERR/PGC reporter cell line, luciferase agonist mode; series mostly up to 46.1 µM. The source says: National Center for Advancing Translational Sciences [NCATS]
NIH Chemical Genomics Center [NCGC]
U.S. Environmental Protection Agency [EPA]
National Institutes of Environmental Health Sciences [NIEHS]
National Toxicology Program [NTP]
Estrogen related receptors (ERRs), the first orphan nuclear receptors discovered, play an important role in the control of cellular energy metabolism. ERRs are required for high-energy production in response to the environmental challenges. The pleiotropic PPARgamma coactivator (PGC) is a major partner of ERR and a key regulator in energy homeostasis. Together they have been implicated in the etiology of metabolic disorders such as Type 2 diabetes and metabolic syndrome. ERR-alpha was also identified as an adverse marker for breast cancer progression; ERR-alpha-positive tumors have a poor prognosis. To screen and to identify environmental compounds that perturb the PGC/ERR signaling pathways could provide valuable information for potential therapeutic or preventive measures in the treatment of metabolic disease. For identifying PGC/ERR agonists, PGC/ERR cell line (provided by NTP) has been used to screen LOPAC library.
The PGC/ERR cells were dispensed at 2,000 cells/5 ul/well in 1536-well white plates using a Multidrop dispenser. After the assay plates were incubated at a 37 C/5% CO2 incubator for 6 hours, 23 nL of compounds dissolved in DMSO, positive and negative controls or DMSO only was transferred to the assay plate by a pin tool. The plates were incubated at 37 C for 18 hours. 4 ul/well of One-Glo reagent was added into the assay plates using a Flying Reagent Dispenser. After 30 min incubation at room temperature, the luminescence intensity in the plates was measured using a ViewLux plate reader.
For the compound `CC(C)(c1ccc(O)cc1)c1ccc(O)cc1`, the compound was called inactive.
On to `Brc1c(NC2=NCCN2)ccc2nccnc12`, for which the outcome was inactive.
With `CCn1nc(C(=O)O)c(=O)c2cc3c(cc21)OCO3`, the compound was called inactive.
Regarding `CN(C)CCCN1c2ccccc2CCc2ccc(Cl)cc21`, the result was inactive.
Consider `COC(=O)[C@@H](N)Cc1ccc(O)c(O)c1`, for which the result was inactive.
On to `COC(=O)c1c(Cl)c(Cl)c(C(=O)OC)c(Cl)c1Cl`, for which the compound was classed as inactive.
Turning to `CC(C[N+](C)(C)C)OC(N)=O` (centres undefined), the compound was called inactive.
In the case of `Cc1cccc(C)c1NC(=O)C(C)N` (centres undefined), the result was inactive.
The result for `O=C(O)CN(CCOCCOCCN(CC(=O)O)CC(=O)O)CC(=O)O` reads “inactive”; that for `C[C@H](NC(CCc1ccccc1)C(=O)O)C(=O)N1CCC[C@H]1C(=O)O` (some centres undefined), “inactive”; that for `CCO/C([O-])=N/c1c[n+](N2CCOCC2)no1`, “inactive”.
For `Nc1c2c(nc3ccccc13)CCCC2O` (centres undefined), the result was inactive.
Regarding `O=C(CCCN1CCC(O)(c2cccc(C(F)(F)F)c2)CC1)c1ccc(F)cc1`, the call was inactive.
In the case of `COCCc1ccc(OCC(O)CNC(C)C)cc1` (centres undefined), the compound was classed as inactive.
Take `CCOC(=O)Nc1ccc(NCc2ccc(F)cc2)nc1N`: the compound was called inactive.
On to `COC(=O)C1=C(C)NC(C)=C(C(=O)OC)C1c1ccccc1[N+](=O)[O-]`, for which the result was inactive.
With `CCn1ccnc1CC1COc2ccccc2O1` (centres undefined), the call was inactive.
With `C[C@](N)(Cc1ccc(O)cc1)C(=O)O`, the result was inactive.
With `Cc1ccc(=O)n(-c2ccccc2)c1`, the compound was classed as inactive.
